Assay outcomes (PubChem)
ATXN2 expr inh: Primary qHTS for Inhibitors of ATXN expression | HEK-293 ATXN2-luciferase reporter, luminescence, 24 h | Potency, µM (highest dose often 57 µM), for the others: at the highest dose activity change, negative = inhibition, most hits filed as inhibitors | 360,000 tested, 0.72% active | AID 1745845, 2022; note: % is set by controls: 0 for no effect and ±100 for the full control effect; nearly all actives have a fitted effect of over 55% in size
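qHTS (up to 57 uM final) was run with 24 h compound exposure of reporter cells at 37 °C. Each well was multiplexed: SteadyGlo luminescence measured ATXN2-luciferase expression after a fluorogenic Gly-Phe-AFC viability readout (25 uM final).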
HepG2 viability: qHTS for Inhibitors of TGF-b: Cytotox Counterscreen | HepG2 CAGA-GFP viability, ATP luminescence, 18 h | Potency, µM (titrated, usually from 46.1 µM), inactives show top-dose activity change, negative = cytotoxicity, hits mostly cytotoxic | AID 588856, 2011 | 410,000 tested, 0.76% active
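CellTiter-Glo luminescence gave cytotoxicity after 18 hours at 37 degrees C. The cells were HepG2 CAGA-GFP in 1% FBS DMEM, stimulated with 500 pg/mL TGF-beta after compound addition. %Activity was normalised to no-cell wells (complete cell-killing) and DMSO (no toxicity), and curves were fitted and classified.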
DT40 TDP1 CPT: qHTS for Inhibitors of human tyrosyl-DNA phosphodiesterase 1 (TDP1): qHTS in cells in presence of CPT; Potency, µM (top dose mostly 46.2 µM), without a hit: top-dose activity change, negative = growth inhibition, usual class: inhibitors; 420,000 tested, 12% active; chicken DT40 Tdp1-/-;hTDP1 cells + 20 nM CPT, ATP luminescence, 48 h; note: % is set by controls: 0 for no effect and ±100 for the full control effect; nearly all actives have a fitted effect of over 55% in size
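Chicken DT40 Tdp1-/- cells complemented with human TDP1, 400 cells/well, exposed to compounds plus 20 nM camptothecin for at least 48 h at 37 C; viability read as ATP content by CellTiter-Glo luminescence.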
TGFb inhibitor: qHTS for Inhibitors of TGF-b | HepG2 CAGA-GFP TGF-b/SMAD3 reporter, GFP fluorescence, 18 h; TGF-beta stimulated, 500 pg/mL final | Potency, µM (highest dose often 46.1 µM), for inactives: at the top dose activity, negative = inhibition, usual class: inhibitors | 410,000 tested, 1.2% active | AID 588855, 2011; note: % is set by controls: 0 for no effect and ±100 for the full control effect; nearly all actives have a fitted effect of over 65% in size
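GFP signal (ex488/em500-530) from TGF-beta-stimulated HEPG2 CAGA-GFP cells, 500 pg/mL final, 18 h at 37 degrees C in DMEM plus 1% FBS, normalized to unstimulated and DMSO-stimulated controls.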
S2 tox: Viability Counterscreen for Primary qHTS for Inhibitors of ATXN expression. S2 cells (HEK-293 line with an ATXN2-luciferase reporter) viability, CellTiter-Fluor protease fluorescence, 24 h. AID 651635, 2014. Potency, µM (series often up to 56.7 µM), actives largely listed as cytotoxic. 400,000 tested, 0.49% active; note: nearly all actives have a fitted effect of over 40% in size
TDP1 cell noCPT: qHTS for Inhibitors of human tyrosyl-DNA phosphodiesterase 1 (TDP1): qHTS in cells in absence of CPT; 420,000 tested, 15% active; DT40 Tdp1-/- hTDP1 cells, no CPT, ATP luminescence, 48 h; Potency, µM (top dose mostly 46.2 µM), inactives show at the top dose activity change, negative = growth inhibition, usual class: inhibitors; note: % is set by controls: 0 for no effect and ±100 for the full control effect; nearly all actives have a fitted effect of over 55% in size
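Compound effects on proliferation are scored in DT40 Tdp1-/-;hTDP1 cells in the absence of CPT. ATP levels (CellTiter-Glo luminescence) are recorded after a ≥48 hr, 37 °C incubation.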
Active calls of the source: *; i = inactive; ? = inconclusive; · = not tested or not shown; [ ] = remark or other dose. This is a sample that favours compounds with a hit; in the whole collection about 17% have one here. Calls come from the whole dose curve; as a rule, active = well fitted curve in the direction sought with a large enough effect; inconclusive = small, poorly fitted or top-dose-only effect, or another doubt; inactive = no such curve, though single readings can be large; an effect the other way counts as inactive or inconclusive. Potency is the fitted concentration of half-maximal effect.

SMILES | ATXN2 expr inh | HepG2 viability | DT40 TDP1 CPT | TGFb inhibitor | S2 tox | TDP1 cell noCPT
O=C(Nc1ccccc1)N1CC=C(c2ccc(F)cc2)CC1 | 20% | -22% | ? | 1% | i | 13µM*
CC(Cl)C(=O)NC(=O)NC12CC3CC(CC(C3)C1)C2 (stereo unspecified) | 0% | -25% | 16µM* | -4% | i | 21µM*
O=C(CCC1CCCC1)NCCS(=O)(=O)N1CCN(c2ccccc2F)CC1 | 3% | -5% | ? | 0% | i | 15µM*
Cc1ccc2nc(SCC(=O)Nc3cc([N+](=O)[O-])ccc3F)[nH]c2c1 | 2% | 27% | 18µM* | ? | i | ?
Cc1ccc(S(=O)(=O)N(C)C)cc1NC(=O)c1cc(S(=O)(=O)N2CCCCC2)ccc1N1CCOCC1 | 1% | -12% | ? | 38% | i | 12µM*
O=C(NC1CCCC1)c1ccc2c(c1)N(Cc1ccccc1F)C(=O)c1ccccc1S2 | · | -13% | ? | -7% | · | 15µM*
CC1(C(=O)NCc2ccco2)Cc2c(-c3cccc(C(N)=O)c3)ccnc2O1 (stereo unspecified) | 6% | 2% | 4.1µM* | 25% | i | 5.8µM*
Cc1ccc(S(=O)(=O)N[C@@H](Cc2ccccc2)C(=O)N2CCC(C(=O)N[C@@H](CC(C)C)C(=O)O)CC2)cc1 | -5% | -4% | -5% | 2% | i | 12%
CCOC(=O)C(C)Oc1cccc2c(=O)n(CC(=O)NCCc3ccccc3)ccc12 (stereo unspecified) | -7% | -25% | -15% | -12% | i | 18%
N#CC[C@H](C1CCCC1)n1cc(-c2ncnc3[nH]ccc23)cn1 | 25% | · | · | · | · | ·
O=C(CSc1nc2ccc([N+](=O)[O-])cc2[nH]1)NCCc1ccccc1 | -3% | -15% | ? | 0% | i | -23%
CN(CC(=O)NNC(=O)CCNS(=O)(=O)c1ccccc1)S(=O)(=O)c1ccc(Cl)cc1 | -7% | 2% | -15% | 4% | i | -7%
CC1=C(C(=O)Nc2cccc(F)c2)C2(CCCCCC2)OC1=O | · | -8% | ? | 0% | · | ?
COc1ccc(C(=O)c2cn(Cc3ccc(F)cc3)c3c(F)cc(F)cc3c2=O)cc1 | -30% | -3% | ? | 21% | ? | 23µM*
COc1ccc(S(=O)(=O)NCCc2csc3nc(-c4ccc(Cl)cc4)nn23)cc1C | · | -39% | 16µM* | -28% | · | 13µM*
CCOc1ccc2nc(NC(=O)Cn3cnc4c3c(=O)n(C)c(=O)n4C)sc2c1 | 21% | 5% | -2% | -5% | i | -10%
Cc1cccc(CNC(=O)CSCc2cnn(-c3ccccc3)c2-n2cccc2)c1 | · | -41% | ? | · | · | ?
CC1CCCN(S(=O)(=O)c2ccc(S(=O)(=O)N3CCCC3)cc2)C1 (stereo unspecified) | 3% | 6% | 16% | 14% | i | 0%
COc1ccccc1C(=O)Nc1cc(C)ccc1NC(=O)c1ccco1 | -13% | -22% | -5% | -17% | i | ?
CCSc1nnc(NC(=O)c2ccc(F)c(S(=O)(=O)N3CCOCC3)c2)s1 | -6% | -24% | -13% | 0% | i | -5%
COc1cccc(N2CC(O)Cn3c2nc2c3c(=O)n(CCCc3ccccc3)c(=O)n2C)c1 (stereo unspecified) | 2% | 1% | 12µM* | ? | i | 16µM*
Cc1ccc(S(=O)(=O)OCCC2=CC(=O)CCN2Cc2ccccc2)cc1 | -2% | -24% | 16µM* | -8% | i | ?
Cc1occc1C(=O)NC(C)C12CC3CC(CC(C3)C1)C2 (stereo unspecified) | 0% | -6% | ? | 17% | i | ?
